Records with an inconclusive call do not appear. Where a call stands in place of a potency, no number is given. Activity calls are given as the source filed them. Calls come from the whole dose curve; as a rule, active = well fitted inhibition curve with a large enough effect; inconclusive = small, poorly fitted or top-dose-only effect; inactive = flat fitted curve, though single readings scatter.
Assay: High Content Imaging Cell-Based qHTS for Inhibitors of the mTORC1 Signaling Pathway in MEF (Tsc2-/-, p53-/-) Cells (AID 2666);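 note: percent of cells scored positive for phospho-rpS6 Ser235/236 immunostaining by imaging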
Conditions: series mostly up to 38.3 µM
Description: NIH Molecular Libraries Probe Production Centers Network [MLPCN]
NIH Chemical Genomics Center [NCGC]
Assay Submitter (PI): Blenis, John; Hoffman, Greg; Harvard University
NCGC Assay Overview: Thee mammalian target of rapamycin (mTOR) is an intracellular serine/threonine kinase Aberrant regulation of mTOR signaling plays a causative role in a number of human diseases, including cancer, benign tumors such as lymphangioleiomyomatosis (LAM) and Tuberous Sclerosis Complex (TSC), and metabolic diseases such as diabetes and obesity. This project aims to identify inhibitors of ribosomal protein S6 (rpS6) phosphorylation. The phosphorylation of rpS6 is a key event downstream of mTOR activation. The assay uses a phospho-specific antibody of phospho-rpS6 to detect inhibitors of mTOR activation. Mutations in the Tsc1 and Tsc2 genes are the underlying genetic lesions responsible for TSC, causing constitutive activation of the mTORC1 pathway and leading to profound effects on cell metabolism. Aberrant metabolism in cancer has recently received significant attention as a target to develop therapeutic agents in the treatment of cancer1. As Tsc2-/- cells have lost the ability to respond to energy and growth factor deprivation, these cells are unable to properly down regulate cellular biosynthetic processes in response to metabolic stress, and are thus extremely sensitive to glucose deprivation-induced death.2 A central goal of this project is to explore the unique cell survival and metabolic properties of cells with Tsc1 or Tsc2 by screening for compounds that selectively target the Tsc2-/- MEFs by screening both Tsc2-/- and WT MEF cell lines. We hope to better understand these aspects of TSC physiology in order to exploit them for therapeutic benefit.
NCGC IN Cell Assay Protocol:
For quantitative high throughput analysis of mTORC1 signaling, we developed a cell-based assay for immuno-fluorescence based detection of rpS6 phosphorylation on the Acumen Explorer that will be used a platform for the primary small molecule screen. Mouse embryonic fibroblasts (MEFs) are cultured in 1536-well plates using DMEM + 10% FBS. Twenty-four hrs after plating, test compounds (solubilized in DMSO) are delivered and incubated with the cells for 24 hrs at 37 degree Celsius. Following the incubation, media with compound is aspirated and the cells are fixed in 4% paraformaldehyde (PFA) containing PBS + 0.2% TX-100. Next, PFA is aspirated, cells are washed two times with PBS plus 0.2% TX-100 and the cells are blocked for 1 hr at room temperature (blocking buffer: LiCOR Blocking Buffer plus 0.2% TX-100). This is followed by aspiration and staining with Alexa-488 conjugated-phospho-rpS6 Ser235/236 antibody for 2 hours at room temperature (Cell Signaling Technology # 4803, 1:50 dilution in blocking buffer). Cells are washed two times with PBS plus 0.2% TX-100, and stained with 10 uM propidium iodide (PI) for 20-25 minutes for cell number measurement (1:500 dilution of Hoescht staining is also added for IN Cell imaging). Active wells which are selected (based on Acumen results) are imaged on the IN Cell 1000 (GE Healthcare) using the D360/40X and HQ480/40X excitation filters for the Hoechst and Alexa-488 cytoplasmic stains, respectively. The fluorescence emission filters used were HQ460/40M and HQ535/50M for the Hoechst and Alexa-488 cytoplasmic stains, respectively. The normalized phospho-S6 staining is calculated as the ratio of […] for the single concentration rapamycin control ([…] nM) and DMSO columns. […] Inhibition of the pathway is defined based on the normalized phospho-S6 intensity in rapamycin treated cells. Each treatment is reported as the % positive cells in the well, where thresholds are defined by selecting wells with the highest and lowest signal and differentiating between the % non-active and % active populations. […]

SMILES | Potency
NS(=O)(=O)c1cc2c(cc1Cl)NCNS2(=O)=O | inactive
CN1CCN2c3ccccc3Cc3ccccc3C2C1 (stereo not given) | inactive
Cc1cnc(C(=O)NCCc2ccc(S(=O)(=O)NC(=O)NC3CCCCC3)cc2)cn1 | inactive
CC(C)NCC(O)COc1ccc(CCOCC2CC2)cc1 (stereo not given) | inactive
CCC1(C)CC(=O)NC1=O (stereo not given) | inactive
OCCN(CCO)c1nc(N2CCCCC2)c2nc(N(CCO)CCO)nc(N3CCCCC3)c2n1 | inactive
CC(C)NCC(O)c1ccc(O)c(O)c1 (stereo not given) | inactive
O=c1c(-c2ccc(O)cc2)coc2cc(O)cc(O)c12 | inactive
NCCc1cnc[nH]1 | inactive
Cn1c(=O)c2c(ncn2C)n(C)c1=O | inactive
CCCCc1oc2ccccc2c1C(=O)c1cc(I)c(OCCN(CC)CC)c(I)c1 | inactive
Clc1ccc(C(c2ccccc2Cl)C(Cl)Cl)cc1 (stereo not given) | inactive
Nc1nc2c(ncn2COC(CO)CO)c(=O)[nH]1 | inactive
CCCNCC(O)COc1ccccc1C(=O)CCc1ccccc1 (stereo not given) | inactive
CCOC(=O)c1ncn2c1CN(C)C(=O)c1cc(F)ccc1-2 | inactive
O=c1c(O)c(-c2ccc(O)c(O)c2)oc2cc(O)cc(O)c12 | inactive
COC(=O)Nc1nc2ccc(C(=O)c3cccs3)cc2[nH]1 | inactive
Cc1cc(C(C)(C)C)cc(C)c1CC1=NCCN1 | inactive
CS(=O)(=O)Nc1ccc([N+](=O)[O-])cc1Oc1ccccc1 | inactive
CN(C)CCC=C1c2ccccc2C=Cc2ccccc21 | inactive

SMILES | Potency
Cc1ccccc1N1C(=O)c2cc(S(N)(=O)=O)c(Cl)cc2NC1C (stereo not given) | inactive
CCc1cccc2c3c([nH]c12)C(CC)(CC(=O)O)OCC3 (stereo not given) | inactive
Nc1nnc(-c2cccc(Cl)c2Cl)c(N)n1 | inactive
CN1C2CCC1CC(OC(=O)C(CO)c1ccccc1)C2 (stereo not given) | inactive
CC12CC3CC(C)(C1)CC(N)(C3)C2 | inactive
C[C@H]1c2cccc(O)c2C(O)=C2C(=O)[C@]3(O)C(O)=C(C(N)=O)C(=O)[C@@H](N(C)C)[C@@H]3[C@@H](O)[C@@H]21 | inactive
CCN1CCCC1CNC(=O)c1cc(S(=O)(=O)CC)c(N)cc1OC (stereo not given) | inactive
O=C1Cc2cc(CCN3CCN(c4nsc5ccccc45)CC3)c(Cl)cc2N1 | inactive
O=C1c2c(O)ccc(O)c2C(=O)c2c(NCCNCCO)ccc(NCCNCCO)c21 | inactive
Clc1ccc2c(c1)C(N1CCNCC1)=Nc1ccccc1O2 | inactive
COc1cc2nc(N3CCN(C(=O)c4ccco4)CC3)nc(N)c2cc1OC | inactive
CN(C)CCOC(c1ccccc1)c1ccccc1 | inactive
O=C(c1ccc(F)cc1)C1CCN(CCn2c(=O)[nH]c3ccccc3c2=O)CC1 | inactive
COc1ccccc1OCCNCC(O)COc1cccc2[nH]c3ccccc3c12 (stereo not given) | inactive
COc1cc2c(c(OC)c1OC)-c1ccc(OC)c(=O)cc1[C@@H](NC(C)=O)CC2 | inactive
COc1ccc(CCN(C)CCCC(C#N)(c2ccc(OC)c(OC)c2)C(C)C)cc1OC (stereo not given) | inactive
NC(=O)OCC(COC(N)=O)c1ccccc1 | inactive
CC[N+](CC)(CC)CCOc1cccc(OCC[N+](CC)(CC)CC)c1OCC[N+](CC)(CC)CC | inactive
CC(C)Cc1ccc(C(C)C(=O)O)cc1 (stereo not given) | inactive
Cn1cnc2c1c(=O)[nH]c(=O)n2C | inactive

From PubChem BioAssay (NCATS)
